Here are results for eight compounds from PubChem BioAssay (Tox21).

Several values for one entry are separate records, joined by “and”; a condition that tells them apart may be missing. Equal entries are not always repeated. Records with an inconclusive call do not appear. A number with no mark means an inactive call. Activity calls are given as the source filed them. Unless noted, calls come from the whole dose curve; as a rule, active = well fitted curve in the direction sought with a large enough effect in the repeat runs; inconclusive = weak or mixed curves; inactive = no such curve, though single readings can be large; an effect the other way counts as inactive or inconclusive.

Experiment [1] can be described thus: qHTS assay to identify small molecule antagonists of the thyroid receptor (TR) signaling pathway (AID 743065). Note: series mostly up to about 70 µM; nearly all actives have a fitted effect of over 55% in size. Summed up:
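GH3.TRE-Luc rat pituitary cells carrying two TR response elements driving luciferase were plated for 4 h, given compound plus 1 nM T3 (final), and incubated 23.5 h at 37 C. ONE-Glo luminescence measured reporter inhibition; CellTiter-Fluor fluorescence tracked cytotoxicity.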

Experiment [2] has as its system thyroid hormone receptor (rat, GH3 cells). The experiment is described as follows: qHTS assay to identify small molecule agonists of the thyroid receptor (TR) signaling pathway (AID 743066; calls by dose curve). A general note: In qHTS, concentration-response curves come from the screen itself.
For experiment [3], the target named is Estrogen receptor (Homo sapiens) (UniProt P03372). The experiment is described as follows: qHTS assay to identify small molecule antagonists of the estrogen receptor alpha (ER-alpha) signaling pathway (AID 743069; active = well fitted curve in the direction sought with a large enough effect in the signal ratio in the repeat runs, not every such curve was filed as active; the % refers to the signal ratio). Summed up:
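A 17beta-estradiol challenge was applied right after compound transfer to ER-alpha-UAS-bla HEK293 cells previously kept in charcoal-stripped serum. Plates stood 18 hr at 37C and 5% CO2; fluorescence was read following 2 hr FRET substrate loading at room temperature.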

For experiment [4] the target is unchanged. Put plainly: qHTS assay to identify small molecule agonists of the estrogen receptor alpha (ER-alpha) signaling pathway (AID 743075; calls by dose curve;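 note: HEK293 GripTite cells with ER-alpha and UAS-driven beta-lactamase reporter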).
Experiment [5] shares this target. Put plainly: qHTS assay to identify small molecule agonists of the estrogen receptor alpha (ER-alpha) signaling pathway using the BG1 cell line (AID 743079). Note: nearly all actives have a fitted effect of over 20% in size. Note: potency is the fitted concentration of half-maximal effect.
Experiment [6] is described as follows: qHTS assay to identify small molecule antagonists of the estrogen receptor alpha (ER-alpha) signaling pathway using the BG1 cell line (AID 743080; calls by dose curve;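 note: BG1 cells stimulated with 17beta-estradiol alongside compound; series mostly up to about 70 µM; nearly all actives have a fitted effect of over 25% in size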). Summed up:
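Seeding, 24 h rest, compound transfer from DMSO, 17beta-estradiol addition, 21.5 h incubation, CellTiter-Fluor (30 min, 37 C), then ONE-Glo (30 min, room temperature): this sequence was run on BG1-Luc-4E2 reporter cells.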

The nature of experiment [7]: qHTS assay to identify small molecule antagonists of the estrogen receptor alpha (ER-alpha) signaling pathway using the BG1 cell line - cell viability counter screen (AID 743081).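 Note: compound given together with 17beta-estradiol as the ER stimulus; series mostly up to about 70 µM; nearly all actives have a fitted effect of over 45% in size.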
Experiment [8] concerns the target Aromatase (Homo sapiens) (UniProt P11511). Put plainly: qHTS assay to identify aromatase inhibitors (AID 743083). Note: series mostly up to about 70 µM; nearly all actives have a fitted effect of over 55% in size.
Experiment [9] is described as follows: qHTS assay to identify aromatase inhibitors - cell viability counter screen (AID 743084).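 Note: cells stimulated with testosterone during compound exposure; nearly all actives have a fitted effect of over 55% in size.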
In experiment [10] the target is Aryl hydrocarbon receptor (Homo sapiens) (UniProt P35869). The experiment is described as follows: qHTS assay to identify small molecule that activate the aryl hydrocarbon receptor (AhR) signaling pathway (AID 743085).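 For activation: HG2L7.5c1 human HepG2 liver cells with stably integrated DRE-driven firefly reporter; series mostly up to about 70 µM.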 Note: nearly all actives have a fitted effect of over 15% in size. Note: potency is the fitted concentration of half-maximal effect. Summed up: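 Luminescence read-out: ONE-Glo reagent, 30 min at room temperature, in HG2L7.5c1 HepG2 reporter cells treated 24 h at 37C. Viability was measured beforehand by CellTiter-Fluor fluorescence after 30 min at 37C.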

Experiment [11] in a line: qHTS assay to identify small molecule that activate the aryl hydrocarbon receptor (AhR) signaling pathway - cell viability counter screen (AID 743086).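 Note: HepG2 liver cells carrying the AhR DRE luciferase reporter; series mostly up to about 70 µM; nearly all actives have a fitted effect of over 45% in size.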 Summed up: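 HepG2-AhR-luc (HG2L7.5c1) cells, 4000/well, were preincubated 5 h at 37C, exposed to compound in qHTS format for 24 hr at 37C, then given CellTiter-Fluor for 30 min; viability was read as fluorescence in the reporter wells.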

Experiment [12] can be described thus: qHTS assay to identify small molecule antagonists of the peroxisome proliferator-activated receptor gamma (PPARg) signaling pathway - cell viability counter screen (AID 743194). Note: nearly all actives have a fitted effect of over 55% in size. The essentials:
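PPARg-UAS-bla HEK293H cells were plated, rested 5 h at 37 C, then treated with compounds plus rosiglitazone (50 nM final) for 17 h at 37 C; viability was then read by CellTiter-Glo luminescence after 30 min at room temperature.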

A short description of experiment [13]: qHTS assay for small molecule agonists of the antioxidant response element (ARE) signaling pathway (AID 743202; active = well fitted activation curve with a large enough effect in the signal ratio in the repeat runs, not every such curve was filed as active; the % refers to the signal ratio). The essentials:
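Following a 16 h, 37 C exposure of reporter HepG2 cells (ARE-driven beta-lactamase, 2,000 cells/well) to compounds, FRET substrate was applied for 2 h at room temperature and fluorescence intensity recorded.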

Experiment [14] in a line: qHTS assay for small molecule agonists of the antioxidant response element (ARE) signaling pathway - cell viability counter screen (AID 743203; calls by dose curve; note: nearly all actives have a fitted effect of over 55% in size). Summed up: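 Luminescence read-out (CellTiter-Glo, 30 min at room temperature) measured cell viability in the same wells as the ARE beta-lactamase reporter. HepG2 ARE-bla cells were treated with compounds for 16 hrs at 37C/5% CO2.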

The nature of experiment [15]: qHTS assay for small molecule activators of the heat shock response signaling pathway - cell viability counter screen (AID 743209). Note: nearly all actives have a fitted effect of over 50% in size. Summed up:
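HSE-bla HeLa; 1500 cells/well; overnight 37 C, 5% CO2; compound 5 h 37 C; LiveBLAzer B/G substrate 2.5 h RT; CellTiter-Glo 30 min RT; luminescence.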

Experiment [16] can be described thus: qHTS assay for small molecule activators of the heat shock response signaling pathway (AID 743210; active = well fitted activation curve with a large enough effect in the signal ratio in the repeat runs, with a control signal flat, not every such curve was filed as active; the % refers to the signal ratio; note: series mostly up to about 63 µM). The essentials: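 Heat shock element–beta-lactamase HeLa reporter cells; qHTS with compounds for 5 h at 37 C; detection by FRET substrate fluorescence after 2.5 h at RT.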
Experiment [17] in a line: qHTS assay to identify small molecule antagonists of the estrogen receptor alpha (ER-alpha) signaling pathway - cell viability counter screen (AID 743074; calls by dose curve;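 note: HEK293 cells carrying ER-alpha-UAS-bla reporter stimulated with 17beta-estradiol; nearly all actives have a fitted effect of over 45% in size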).
The target of experiment [18] is Peroxisome proliferator-activated receptor gamma (Homo sapiens) (UniProt P37231). The experiment is described as follows: qHTS assay to identify small molecule agonists of the peroxisome proliferator-activated receptor gamma (PPARg) signaling pathway (AID 743094; active = well fitted activation curve with a large enough effect in the signal ratio in the repeat runs, not every such curve was filed as active; the % refers to the signal ratio). The essentials: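 HEK293H PPARg-bla cells, 5 h settle at 37C/5% CO2; compound (DMSO) 17 h, 37C; B/G FRET substrate 1 h RT; fluorescence intensity read-out. qHTS format.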

For experiment [19] the target is unchanged. The experiment is described as follows: qHTS assay to identify small molecule antagonists of the peroxisome proliferator-activated receptor gamma (PPARg) signaling pathway (AID 743191; calls by dose curve; note: series mostly up to about 63 µM; nearly all actives have a fitted effect of over 30% in size). The essentials: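 GeneBLAzer PPARg UAS-bla HEK293H cells carrying a UAS-driven beta-lactamase reporter were plated at 3000 cells/well, preincubated 5 h at 37C, then given compound for 17 h at 37C; LiveBLAzer B/G FRET substrate was read after 1 h at room temperature.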
% is set by controls: 0 for no effect and ±100 for the full control effect.

Sequence of Aryl hydrocarbon receptor (Homo sapiens) (P35869 whole entry, looked up): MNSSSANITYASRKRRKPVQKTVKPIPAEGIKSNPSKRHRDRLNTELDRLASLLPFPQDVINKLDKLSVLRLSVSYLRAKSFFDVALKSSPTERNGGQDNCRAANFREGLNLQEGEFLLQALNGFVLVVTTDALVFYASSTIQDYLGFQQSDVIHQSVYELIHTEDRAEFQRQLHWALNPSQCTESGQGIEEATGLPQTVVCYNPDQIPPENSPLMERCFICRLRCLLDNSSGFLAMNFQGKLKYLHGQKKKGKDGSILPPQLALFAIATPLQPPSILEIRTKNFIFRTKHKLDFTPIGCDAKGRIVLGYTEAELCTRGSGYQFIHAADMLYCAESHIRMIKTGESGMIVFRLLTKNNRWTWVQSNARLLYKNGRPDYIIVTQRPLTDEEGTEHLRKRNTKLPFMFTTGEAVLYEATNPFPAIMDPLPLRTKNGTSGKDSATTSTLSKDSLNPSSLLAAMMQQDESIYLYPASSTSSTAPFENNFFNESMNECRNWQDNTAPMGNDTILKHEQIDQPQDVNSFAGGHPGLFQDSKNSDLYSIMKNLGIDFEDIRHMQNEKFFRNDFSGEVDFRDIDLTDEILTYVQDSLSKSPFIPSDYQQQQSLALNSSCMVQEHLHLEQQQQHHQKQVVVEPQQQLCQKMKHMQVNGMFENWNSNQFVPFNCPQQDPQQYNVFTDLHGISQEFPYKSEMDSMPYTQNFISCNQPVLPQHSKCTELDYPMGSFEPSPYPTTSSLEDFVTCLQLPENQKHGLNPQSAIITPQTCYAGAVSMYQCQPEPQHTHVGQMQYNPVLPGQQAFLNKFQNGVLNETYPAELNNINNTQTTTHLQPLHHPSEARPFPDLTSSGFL
Sequence of Peroxisome proliferator-activated receptor gamma (Homo sapiens) (P37231 whole entry, looked up): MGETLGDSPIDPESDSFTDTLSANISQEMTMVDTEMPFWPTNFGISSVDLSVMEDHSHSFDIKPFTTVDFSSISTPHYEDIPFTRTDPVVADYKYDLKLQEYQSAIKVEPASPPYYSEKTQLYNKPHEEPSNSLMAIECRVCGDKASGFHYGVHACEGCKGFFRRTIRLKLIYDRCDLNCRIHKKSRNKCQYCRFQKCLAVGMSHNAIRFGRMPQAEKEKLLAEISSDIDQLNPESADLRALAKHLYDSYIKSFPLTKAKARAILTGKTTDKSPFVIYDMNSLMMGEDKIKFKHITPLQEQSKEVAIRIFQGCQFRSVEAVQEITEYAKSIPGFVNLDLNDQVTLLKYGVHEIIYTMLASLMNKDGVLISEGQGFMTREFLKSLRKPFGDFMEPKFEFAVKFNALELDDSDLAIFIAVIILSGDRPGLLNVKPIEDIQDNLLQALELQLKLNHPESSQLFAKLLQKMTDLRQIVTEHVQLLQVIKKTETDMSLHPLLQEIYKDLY
Sequence of Aromatase (Homo sapiens) (P11511 whole entry, looked up): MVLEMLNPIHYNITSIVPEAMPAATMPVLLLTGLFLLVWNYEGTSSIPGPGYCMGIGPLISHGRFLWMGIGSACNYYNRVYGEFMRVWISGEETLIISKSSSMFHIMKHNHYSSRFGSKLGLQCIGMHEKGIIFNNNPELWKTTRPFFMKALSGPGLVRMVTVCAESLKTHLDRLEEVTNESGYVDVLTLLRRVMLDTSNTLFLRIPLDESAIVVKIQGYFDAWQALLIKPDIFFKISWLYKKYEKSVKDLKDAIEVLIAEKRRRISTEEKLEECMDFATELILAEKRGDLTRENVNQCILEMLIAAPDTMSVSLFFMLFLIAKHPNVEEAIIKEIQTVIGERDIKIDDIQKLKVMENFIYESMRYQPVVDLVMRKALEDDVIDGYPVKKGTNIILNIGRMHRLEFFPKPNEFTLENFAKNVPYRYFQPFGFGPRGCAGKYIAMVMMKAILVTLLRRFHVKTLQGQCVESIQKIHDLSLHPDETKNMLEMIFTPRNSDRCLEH
Sequence of Estrogen receptor (Homo sapiens) (P03372 whole entry, looked up): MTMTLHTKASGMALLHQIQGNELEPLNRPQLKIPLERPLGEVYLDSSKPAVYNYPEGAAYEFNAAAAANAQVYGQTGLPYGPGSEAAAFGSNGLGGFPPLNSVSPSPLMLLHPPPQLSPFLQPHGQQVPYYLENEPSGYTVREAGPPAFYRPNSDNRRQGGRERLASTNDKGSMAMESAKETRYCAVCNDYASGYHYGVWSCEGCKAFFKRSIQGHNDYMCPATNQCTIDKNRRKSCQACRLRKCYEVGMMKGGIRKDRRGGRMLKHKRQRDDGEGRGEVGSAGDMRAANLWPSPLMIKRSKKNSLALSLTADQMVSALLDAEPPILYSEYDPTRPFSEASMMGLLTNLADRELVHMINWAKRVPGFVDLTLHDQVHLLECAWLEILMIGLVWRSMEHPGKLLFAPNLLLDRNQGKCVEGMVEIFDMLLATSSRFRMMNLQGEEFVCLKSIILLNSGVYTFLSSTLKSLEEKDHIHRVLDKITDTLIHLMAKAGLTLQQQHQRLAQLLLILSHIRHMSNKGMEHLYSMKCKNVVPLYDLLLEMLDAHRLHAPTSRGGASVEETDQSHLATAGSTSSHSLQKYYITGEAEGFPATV

As to `C[C@H](NC(CCc1ccccc1)C(=O)O)C(=O)N1CCC[C@H]1C(=O)O` (stereo partly specified), the Potency entry in experiment [1], in experiment [4], in [5], in experiment [7], in experiment [8] and in [9] was “inactive” throughout. The Potency entry in experiment [10], in [11], in [13] and in experiment [14] was “inactive” throughout. Also, the call in [2], in experiment [3], in [6], in experiment [12], in experiment [15] and in experiment [16] was inactive.

For the compound `O=c1cc(-c2ccccc2)oc2ccccc12`, the Potency result in [1], in [7], in experiment [9], in experiment [11] and in experiment [14] was “inactive” throughout. In addition, the outcome in experiment [2], in [3], in experiment [17], in experiment [18], in [12] and in [15] was inactive. Also, the compound was classed as inactive in experiment [16]. For the same compound, the Potency in experiment [5] was 2.43 µM (active) and 3.95 µM (active); in experiment [10], 24.3 µM (active) and 5.91 µM (active).

Consider `CCO/C([O-])=N/c1c[n+](N2CCOCC2)no1`, for which the Potency entry in experiment [1], in experiment [4], in experiment [5], in experiment [7], in experiment [8] and in experiment [9] was “inactive” throughout. Moreover, the Potency result in experiment [10], in experiment [11] and in [13] was “inactive” in each case. Further, the outcome in [2], in experiment [3], in experiment [17], in experiment [6], in [12] and in [15] was inactive. In [16], the call was inactive.

In the case of `CCC=O`, the Potency entry in experiment [1], in experiment [7], in experiment [8], in [9], in experiment [10] and in experiment [11] was “inactive” each time. Moreover, the Potency result in experiment [13] and in experiment [14] was “inactive” throughout. Further, the call in [2], in experiment [3], in experiment [17], in experiment [6], in experiment [18] and in experiment [12] was inactive. Further, in [15], the result was inactive.

For `CCCCCOC(=O)CCCCC`, the Potency entry in experiment [1], in [4], in [5], in experiment [7], in experiment [8] and in experiment [9] was “inactive” each time. Besides, the Potency result in experiment [10], in [11], in [13] and in experiment [14] was “inactive” in each case. The compound was called inactive in experiment [2], in [3], in experiment [6], in experiment [18], in [12] and in experiment [15]. For the same compound, the call in experiment [16] was inactive.

On to `FC(F)OC(Cl)C(F)(F)F` (stereo unspecified), for which the Potency entry in [1], in experiment [7], in experiment [8], in [9], in experiment [10] and in experiment [11] was “inactive” each time. Further, the Potency result in [19], in [13] and in experiment [14] was “inactive” in each case. Besides, the compound was called inactive in experiment [2], in experiment [17], in experiment [18], in [15] and in experiment [16].

Turning to `N=c1nc(N2CCCCC2)cc(N)n1O`, the Potency entry in [1], in [4], in experiment [5], in experiment [7], in experiment [8] and in [9] was “inactive” each time. The Potency result in experiment [10], in experiment [11], in experiment [19], in experiment [13] and in experiment [14] was “inactive” throughout. Also, the compound was called inactive in experiment [2], in experiment [3], in [17], in [6], in [12] and in [15].

Regarding `CCCCCCCCCCCCCC=O`, the activity, negative = inhibition in experiment [1] was -3.68% [at 8.44 µM]; in [3], -10.5% [at 6.71 µM]; in [8], -2.09% [at 8.47 µM]. The activation was 0.523% [at 8.08 µM] in [2]; 2.95% [at 6.71 µM] in experiment [4]; -7.22% [at 7.08 µM] in [18]; -7.51% [at 8.36 µM] in experiment [13]; -0.951% [at 5.95 µM] in experiment [16]. For the same compound, the activity, negative = cytotoxicity in experiment [17] is -17.6% [at 6.72 µM]. For the same compound, the Potency in [5] was 2.69 µM (active). In addition, the activity change, negative = inhibition in experiment [6] was 0.386% [at 8.47 µM]. The activity change, negative = cytotoxicity in experiment [7] was -2.15% [at 8.47 µM]; in experiment [9], -6.33% [at 8.47 µM]; in experiment [12], 14.4% [at 5.95 µM]; in experiment [15], -3.36% [at 5.95 µM]. Also, the viability change, negative = cytotoxic in [11] is 3.67% [at 8.47 µM]. Also, the ratio activity, negative = inhibition in experiment [19] is -1.51% [at 5.95 µM].
